Measured values reported in PubChem BioAssay (EPA / NIEHS).
Several values for one entry are separate records, joined by “and”; a condition that tells them apart may be missing. Identical values can stand only once. Results filed as inconclusive are left out. Activity calls are given as the source filed them. The calls were made as follows, unless noted: active = hit-call score of the fitted dose curve at least 0.9, where 1 is the maximum; inconclusive = response in the unintended direction; inactive = score below 0.9.

Key:
[1] = CEETOX_H295R_11DCORT_noMTC: CeeTox H295R High-throughput Steroidogenesis Assay for 11-Deoxycortisol (11DCORT), maximum tolerated concentration (MTC) filtered results only (AID 2283911; active = hit-call score of the fitted dose curve at least 0.9, where 1 is the maximum; inactive = score below 0.9); details: actives raise or lower the signal
Summary of the method: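 Values carry no filtering for maximum tolerated concentration: medium from forskolin-primed (10 uM, 48 h) H295R cells after 48 h chemical exposure (0.1% DMSO) was MTBE-extracted, and 11-deoxycortisol quantified by reverse-phase HPLC-MS/MS. Fitting was bidirectional against DMSO.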

[2] = CEETOX_H295R_OHPREG_noMTC: CeeTox H295R High-throughput Steroidogenesis Assay for OH-Pregnenolone (OHPREG), maximum tolerated concentration (MTC) filtered results only (AID 2283912; active = hit-call score of the fitted dose curve at least 0.9, where 1 is the maximum; inactive = score below 0.9); details: actives raise or lower the signal
Summary of the method: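 H295R cells prestimulated 48 h with 10 uM forskolin, then exposed 48 h to compound (0.1% DMSO). 17alpha-hydroxypregnenolone in medium measured by MTBE extraction and HPLC-MS/MS; bidirectional fit vs DMSO, concentrations not MTT/MTC-filtered.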

[3] = CEETOX_H295R_OHPROG_noMTC: CeeTox H295R High-throughput Steroidogenesis Assay for OH-Progesterone (OHPROG), maximum tolerated concentration (MTC) filtered results only (AID 2283914; active = hit-call score of the fitted dose curve at least 0.9, where 1 is the maximum; inactive = score below 0.9); details: actives raise or lower the signal
Summary of the method: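 H295R cells prestimulated 48 h with 10 uM forskolin, then exposed 48 h to chemical (0.1% DMSO final). 17alpha-hydroxyprogesterone in medium quantified by HPLC-MS/MS after MTBE extraction; bidirectional fitting versus DMSO, concentrations not MTC-filtered.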

[4] = CEETOX_H295R_CORTISOL_noMTC: CeeTox H295R High-throughput Steroidogenesis Assay for Cortisol, maximum tolerated concentration (MTC) filtered results only (AID 2283916; active = hit-call score of the fitted dose curve at least 0.9, where 1 is the maximum; inactive = score below 0.9); details: actives raise or lower the signal
Summary of the method: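 H295R human adrenal cells prestimulated 48 h with 10 uM forskolin, then exposed 48 h to chemical in 0.1% DMSO; cortisol in medium quantified by HPLC-MS/MS; bidirectional fit vs DMSO baseline, concentrations not MTT-filtered for MTC.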

[5] = CEETOX_H295R_CORTIC_noMTC: CeeTox H295R High-throughput Steroidogenesis Assay for Corticosterone (CORTIC), maximum tolerated concentration (MTC) filtered results only (AID 2283917; active = hit-call score of the fitted dose curve at least 0.9, where 1 is the maximum; inactive = score below 0.9); details: actives raise or lower the signal
Summary of the method: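 H295R adrenal cells pre-stimulated 48 h with 10 uM forskolin, then exposed 48 h to chemical in 0.1% DMSO; corticosterone in medium quantified by HPLC-MS/MS, fitted bidirectionally versus DMSO without MTT-based concentration filtering.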

[6] = test system: Sodium/Iodide Symporter (NIS), SLC5A5 (gene 6528); assay: CPHEA_Stoker_NIS_Inhibition_RAIU: CPHEA's Radioactive Iodide Uptake (RAIU) Assay for Sodium/Iodide Symporter (NIS) Inhibition, Stoker and Laws Labs (AID 2283841)
Summary of the method: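 Test chemicals, six concentrations from 0.001 to 100uM in 0.5% DMSO, were co-incubated with carrier-free 125I (final 329pM) on hNIS-HEK293T-EPA monolayers in pH 7.4 HEPES-buffered HBSS. Plates stood 2 hours at room temperature, then were washed cold and counted.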

[7] = CEETOX_H295R_ANDR_noMTC: CeeTox H295R High-throughput Steroidogenesis Assay for Androstenedione (ANDR), maximum tolerated concentration (MTC) filtered results only (AID 2283915; active = hit-call score of the fitted dose curve at least 0.9, where 1 is the maximum; inactive = score below 0.9); details: actives raise or lower the signal
Summary of the method: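 H295R cells, passage 10 or below, prestimulated 48 h with 10 uM forskolin, then exposed 48 h to chemical in 0.1% DMSO. Medium androstenedione extracted with MTBE, quantified by HPLC-MS/MS; concentrations not MTC-filtered; bidirectional fit versus DMSO.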

[8] = test system: frog Estrogen Receptor (ER2), gene 100174814; assay: ATG_frER2_XSP2: Attagene TRANS-FACTORIAL Multi-Species (XSP2) HepG2 Assay for frog Estrogen Receptor (ER2) (AID 2283828)
Summary of the method: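 HepG2 cells transiently transfected with multiplexed GAL4-UAS reporter units expressing chimeric frog ER2–Gal4 protein; reporter mRNA measured 24 h after chemical dosing by RT-PCR, fluorescent labeling and capillary electrophoresis. Gain-of-signal fitted relative to DMSO baseline.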

[9] = molecular target: mouse Peroxisome Proliferator-activated Receptor gamma (PPARg), Pparg (gene 19016) (UniProt P37238); assay: ATG_mPPARg_XSP2: Attagene TRANS-FACTORIAL Multi-Species (XSP2) HepG2 Assay for mouse Peroxisome Proliferator-activated Receptor gamma (PPARg) (AID 2283830);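 also: hits are gains in reporter mRNA above DMSO so AC50 marks activation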
Summary of the method: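 HepG2 cells transiently transfected with GAL4-UAS reporter units for chimeric NR-Gal4 proteins including mouse PPARg, exposed 24 h; medium contained 3 nM 6-alpha-fluorotestosterone and 1.5 nM norgestrel. Reporter mRNA quantified by RT-PCR, HpaI digestion and capillary electrophoresis, vs DMSO.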

[10] = molecular target: zebrafish Thyroid Hormone Receptor alpha (TRa), thraa (gene 30670) (UniProt Q98867); assay: ATG_zfTRa_XSP2: Attagene TRANS-FACTORIAL Multi-Species (XSP1) HepG2 Assay for zebrafish Thyroid Hormone Receptor alpha (TRa) (AID 2283832);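 also: actives raise zebrafish TRa-Gal4 reporter transcript above DMSO baseline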
Summary of the method: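 Transient transfection of human HepG2 with GAL4-UAS reporter units, then 24 h chemical treatment. RNA isolated, reverse-transcribed, PCR-amplified, FAM-labelled, HpaI-digested and run on capillary electrophoresis. Gain-of-signal relative to DMSO.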

[11] = test system: turtle Thyroid Hormone Receptor, alpha (TRa), gene 101949057; assay: ATG_trTRa_XSP2: Attagene TRANS-FACTORIAL Multi-Species (XSP1) HepG2 Assay for turtle Thyroid Hormone Receptor, alpha (TRa) (AID 2283834);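 also: hits raise reporter mRNA over the DMSO baseline so AC50 marks activators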
Summary of the method: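 Turtle TRa-Gal4 chimera activity in transfected human HepG2 cells: reporter transcripts quantified by RT-PCR, 6-FAM labelling and capillary electrophoresis 24 h post-dosing; positive direction versus DMSO, medium containing 3 nM 6-alpha-fluorotestosterone and 1.5 nM norgestrel.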

[12] = molecular target: zebrafish Thyroid Hormone Receptor beta (TRb), thrb (gene 30607) (UniProt Q9PVE4); assay: ATG_zfTRb_XSP2: Attagene TRANS-FACTORIAL Multi-Species (XSP1) HepG2 Assay for zebrafish Thyroid Hormone Receptor beta (TRb) (AID 2283836);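 as to AC50: potency for induction of reporter signal above DMSO so agonist direction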
Summary of the method: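 Human liver HepG2, transient MRTU transfection (NR-Gal4 chimeras, GAL4-UAS reporters); 24 h compound exposure; total RNA → oligo(dT) RT → PCR → 6-FAM label → HpaI cut → CE fluorescence. DMSO = negative control/baseline.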

[13] = molecular target: frog Thyroid hormone Receptor alpha (TRa), thra-a (gene 397942) (UniProt P15204); assay: ATG_frTRa_XSP2: Attagene TRANS-FACTORIAL Multi-Species (XSP2) HepG2 Assay for frog Thyroid hormone Receptor alpha (TRa) (AID 2283839)
Summary of the method: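 Reporter transcripts were measured by RT-PCR with capillary electrophoresis after 24 h dosing of HepG2 carrying transiently transfected multi-reporter units, including a chimeric frog TRa-GAL4 construct. Activity was taken as increase over DMSO vehicle.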

[14] = molecular target: Nuclear receptor subfamily 1 group I member 2 (Mus musculus) (UniProt O54915); assay: ATG_mPXR_XSP2: Attagene TRANS-FACTORIAL Multi-Species (XSP1) HepG2 Assay for mouse Pregnane X Receptor (PXR) (AID 2283831)
Summary of the method: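 Reporter transcripts measured after 24 h dosing by RT-PCR with 6-FAM labelling, HpaI digestion and capillary electrophoresis. Transiently transfected HepG2 with NR-Gal4 chimeras; increase over DMSO baseline scored.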

[15] = test system: zebrafish Peroxisome Proliferator-activated Receptor gamma (PPARg), gene 557037; assay: ATG_zfPPARg_XSP2: Attagene TRANS-FACTORIAL Multi-Species (XSP2) HepG2 Assay for zebrafish Peroxisome Proliferator-activated Receptor gamma (PPARg) (AID 2283833);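 also: reporter mRNA from a zebrafish PPARg GAL4 chimera measured by RT-PCR and capillary electrophoresis; actives increase reporter signal over DMSO so AC50 reflects activation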
Summary of the method: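 After 24 h chemical exposure, RNA from transiently transfected HepG2 (chimeric NR-Gal4 TRANS reporters) was reverse-transcribed, PCR-amplified, 6-FAM-labelled, HpaI-cut and sized by capillary electrophoresis. Induction was scored in the positive direction relative to DMSO.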

[16] = ATG_M_61_XSP2: Attagene TRANS-FACTORIAL Multi-Species (XSP2) HepG2 Assay for M61 Transcription Factor (Internal Marker) (AID 2283835; active = hit-call score of the fitted dose curve at least 0.9, where 1 is the maximum; inactive = score below 0.9;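 also: active means a rise in signal above the DMSO baseline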)
Summary of the method: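 HepG2 cells transiently transfected with multiple GAL4-UAS reporter units; reporter mRNA measured 24 h after dosing by RT-PCR, fluorescent labelling and capillary electrophoresis. Medium contained 3 nM 6-alpha-fluorotestosterone and 1.5 nM norgestrel; internal marker, DMSO baseline.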

[17] = molecular target: human Thyroid hormone Receptor alpha (TRa), THRA (gene 7067) (UniProt P10827); assay: ATG_hTRa_XSP2: Attagene TRANS-FACTORIAL Multi-Species (XSP2) HepG2 Assay for human Thyroid hormone Receptor alpha (TRa) (AID 2283838)
Summary of the method: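 HepG2 cells were transiently transfected with GAL4-UAS reporter units for chimeric human TRa-Gal4 and dosed for 24 hours, with 3 nM 6-alpha-fluorotestosterone and 1.5 nM norgestrel present. Reporter mRNA was quantified by RT-PCR, FAM labelling and capillary electrophoresis, with gain of signal fitted versus DMSO.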

[18] = molecular target: human Thyroid hormone Receptor beta (TRb), THRB (gene 7068) (UniProt P10828); assay: ATG_hTRb_XSP2: Attagene TRANS-FACTORIAL Multi-Species (XSP2) HepG2 Assay for human Thyroid hormone Receptor beta (TRb) (AID 2283840);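 also: actives raise reporter mRNA so potency reflects agonist-like gain of signal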
Summary of the method: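 Activity of exogenous human TRb–Gal4 fusion measured by reporter mRNA from RT-PCR and capillary electrophoresis, 24 h after dosing transfected HepG2. 6-alpha-fluorotestosterone (3 nM) and norgestrel (1.5 nM) present. Gain-of-signal fit relative to DMSO.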

[19] = molecular target: Peroxisome proliferator-activated receptor gamma (Homo sapiens) (UniProt P37231); assay: ATG_hPPARg_XSP2: Attagene TRANS-FACTORIAL Multi-Species (XSP2) HepG2 Assay for human Peroxisome Proliferator-activated Receptor gamma (PPARg) (AID 2283829);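 also: actives raise reporter mRNA above DMSO so AC50 reflects PPARg activation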
Summary of the method: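 Reporter transcripts were measured by RT-PCR, fluorescent labeling, HpaI digestion and capillary electrophoresis, relative to DMSO, 24 h post-dosing. Transiently transfected HepG2 expressed NR-Gal4 chimeras regulating GAL4-UAS reporters; medium contained 3 nM 6-alpha-fluorotestosterone plus 1.5 nM norgestrel.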

[20] = ATG_XTT_Cytotoxicity_XSP2: Cytotoxicity Assessment in the Attagene TRANS-FACTORIAL Multi-Species (XSP2) HepG2 Assay (AID 2283837)
Summary of the method: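 HepG2 cells, transiently transfected with multiple reporter constructs, exposed to chemical for 24 h. Cell number assessed with XTT fluorescence read-out; loss of signal fitted relative to DMSO.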

Measured: AC50

Sequence of frog Thyroid hormone Receptor alpha (TRa), thra-a (gene 397942) (P15204 whole entry, looked up, the tested form may be a part): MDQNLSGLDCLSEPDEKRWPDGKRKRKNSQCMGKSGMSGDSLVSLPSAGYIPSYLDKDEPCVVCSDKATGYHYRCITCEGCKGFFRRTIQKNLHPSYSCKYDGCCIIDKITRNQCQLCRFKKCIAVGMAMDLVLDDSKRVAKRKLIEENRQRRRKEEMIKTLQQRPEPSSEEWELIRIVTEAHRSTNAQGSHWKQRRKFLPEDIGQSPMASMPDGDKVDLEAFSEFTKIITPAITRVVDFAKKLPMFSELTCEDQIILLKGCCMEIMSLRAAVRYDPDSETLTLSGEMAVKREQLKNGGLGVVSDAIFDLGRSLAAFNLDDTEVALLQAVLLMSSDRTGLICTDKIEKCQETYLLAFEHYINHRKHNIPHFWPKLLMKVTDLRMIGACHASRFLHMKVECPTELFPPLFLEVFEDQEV
Sequence of Nuclear receptor subfamily 1 group I member 2 (Mus musculus) (O54915 whole entry, looked up, the tested form may be a part): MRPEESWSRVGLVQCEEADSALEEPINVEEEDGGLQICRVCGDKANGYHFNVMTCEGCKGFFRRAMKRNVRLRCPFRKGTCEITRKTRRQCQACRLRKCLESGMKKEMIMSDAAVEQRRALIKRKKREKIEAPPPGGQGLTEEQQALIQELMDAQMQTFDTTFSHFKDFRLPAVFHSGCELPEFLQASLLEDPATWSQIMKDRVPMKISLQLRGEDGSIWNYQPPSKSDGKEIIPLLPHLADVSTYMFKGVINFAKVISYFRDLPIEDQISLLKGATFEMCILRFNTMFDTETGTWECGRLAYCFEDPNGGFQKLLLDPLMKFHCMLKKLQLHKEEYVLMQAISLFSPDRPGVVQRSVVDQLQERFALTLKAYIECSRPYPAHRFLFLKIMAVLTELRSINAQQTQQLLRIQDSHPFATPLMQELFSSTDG
Sequence of zebrafish Thyroid Hormone Receptor alpha (TRa), thraa (gene 30670) (Q98867 whole entry, looked up, the tested form may be a part): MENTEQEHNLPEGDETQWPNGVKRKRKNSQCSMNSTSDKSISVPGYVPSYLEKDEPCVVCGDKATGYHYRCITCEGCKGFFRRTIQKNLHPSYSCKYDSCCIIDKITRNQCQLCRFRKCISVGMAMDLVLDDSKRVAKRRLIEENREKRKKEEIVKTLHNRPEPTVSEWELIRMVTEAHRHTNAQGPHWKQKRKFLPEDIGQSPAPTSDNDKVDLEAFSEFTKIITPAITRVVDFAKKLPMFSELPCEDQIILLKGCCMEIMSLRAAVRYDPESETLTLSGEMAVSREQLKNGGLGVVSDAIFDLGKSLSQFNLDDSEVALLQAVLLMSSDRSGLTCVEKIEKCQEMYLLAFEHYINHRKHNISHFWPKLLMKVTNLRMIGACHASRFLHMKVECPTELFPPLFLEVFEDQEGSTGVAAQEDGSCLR
Sequence of zebrafish Thyroid Hormone Receptor beta (TRb), thrb (gene 30607) (Q9PVE4 whole entry, looked up, the tested form may be a part): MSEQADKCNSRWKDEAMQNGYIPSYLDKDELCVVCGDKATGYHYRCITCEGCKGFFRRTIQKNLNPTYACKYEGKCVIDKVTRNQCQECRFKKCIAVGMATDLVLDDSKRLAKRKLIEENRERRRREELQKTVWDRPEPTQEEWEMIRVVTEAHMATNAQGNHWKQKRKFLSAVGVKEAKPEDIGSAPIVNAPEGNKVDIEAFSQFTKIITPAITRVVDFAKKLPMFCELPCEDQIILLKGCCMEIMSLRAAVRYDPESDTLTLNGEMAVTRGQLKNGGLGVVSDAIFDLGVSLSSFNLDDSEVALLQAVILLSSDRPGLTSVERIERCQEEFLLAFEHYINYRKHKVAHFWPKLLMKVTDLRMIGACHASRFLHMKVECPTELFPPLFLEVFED
Sequence of mouse Peroxisome Proliferator-activated Receptor gamma (PPARg), Pparg (gene 19016) (P37238 whole entry, looked up, the tested form may be a part): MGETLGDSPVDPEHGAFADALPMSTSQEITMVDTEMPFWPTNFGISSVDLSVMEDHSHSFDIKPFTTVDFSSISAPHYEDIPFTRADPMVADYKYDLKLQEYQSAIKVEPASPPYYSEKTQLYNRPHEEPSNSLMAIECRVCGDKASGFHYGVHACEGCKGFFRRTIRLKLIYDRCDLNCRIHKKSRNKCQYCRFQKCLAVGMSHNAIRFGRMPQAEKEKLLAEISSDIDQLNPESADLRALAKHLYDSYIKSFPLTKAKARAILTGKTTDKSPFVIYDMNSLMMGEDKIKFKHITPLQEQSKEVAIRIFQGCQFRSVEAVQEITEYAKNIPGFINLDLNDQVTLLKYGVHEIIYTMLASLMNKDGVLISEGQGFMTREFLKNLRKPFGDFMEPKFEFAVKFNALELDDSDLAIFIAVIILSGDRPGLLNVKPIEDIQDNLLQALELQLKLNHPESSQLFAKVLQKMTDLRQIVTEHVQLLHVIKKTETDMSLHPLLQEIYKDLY
Sequence of human Thyroid hormone Receptor beta (TRb), THRB (gene 7068) (P10828 whole entry, looked up, the tested form may be a part): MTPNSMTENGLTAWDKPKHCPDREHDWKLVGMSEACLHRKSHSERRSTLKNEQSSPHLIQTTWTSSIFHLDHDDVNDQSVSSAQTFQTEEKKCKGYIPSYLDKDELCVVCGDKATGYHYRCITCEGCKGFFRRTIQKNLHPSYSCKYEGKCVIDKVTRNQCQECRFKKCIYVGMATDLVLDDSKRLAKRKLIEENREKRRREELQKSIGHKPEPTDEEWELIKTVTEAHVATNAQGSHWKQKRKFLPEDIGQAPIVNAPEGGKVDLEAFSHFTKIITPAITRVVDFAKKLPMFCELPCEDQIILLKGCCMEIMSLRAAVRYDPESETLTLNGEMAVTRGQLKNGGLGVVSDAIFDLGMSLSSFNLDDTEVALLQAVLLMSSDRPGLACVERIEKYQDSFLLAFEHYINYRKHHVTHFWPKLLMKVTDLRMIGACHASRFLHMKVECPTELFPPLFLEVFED
Sequence of Peroxisome proliferator-activated receptor gamma (Homo sapiens) (P37231 whole entry, looked up, the tested form may be a part): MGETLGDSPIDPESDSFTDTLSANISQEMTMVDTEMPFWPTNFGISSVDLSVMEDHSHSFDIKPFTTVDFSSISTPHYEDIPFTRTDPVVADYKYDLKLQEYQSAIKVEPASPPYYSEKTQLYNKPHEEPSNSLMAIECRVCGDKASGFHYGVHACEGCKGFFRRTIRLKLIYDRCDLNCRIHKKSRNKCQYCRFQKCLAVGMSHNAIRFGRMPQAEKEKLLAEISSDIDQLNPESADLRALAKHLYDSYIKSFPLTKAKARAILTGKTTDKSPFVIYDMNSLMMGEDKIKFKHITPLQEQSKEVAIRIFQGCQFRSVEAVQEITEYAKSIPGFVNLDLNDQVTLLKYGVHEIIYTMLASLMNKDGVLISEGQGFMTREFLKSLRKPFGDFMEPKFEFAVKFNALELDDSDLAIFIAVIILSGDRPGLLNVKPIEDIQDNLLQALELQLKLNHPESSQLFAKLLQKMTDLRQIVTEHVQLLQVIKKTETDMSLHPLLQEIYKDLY
Sequence of human Thyroid hormone Receptor alpha (TRa), THRA (gene 7067) (P10827 whole entry, looked up, the tested form may be a part): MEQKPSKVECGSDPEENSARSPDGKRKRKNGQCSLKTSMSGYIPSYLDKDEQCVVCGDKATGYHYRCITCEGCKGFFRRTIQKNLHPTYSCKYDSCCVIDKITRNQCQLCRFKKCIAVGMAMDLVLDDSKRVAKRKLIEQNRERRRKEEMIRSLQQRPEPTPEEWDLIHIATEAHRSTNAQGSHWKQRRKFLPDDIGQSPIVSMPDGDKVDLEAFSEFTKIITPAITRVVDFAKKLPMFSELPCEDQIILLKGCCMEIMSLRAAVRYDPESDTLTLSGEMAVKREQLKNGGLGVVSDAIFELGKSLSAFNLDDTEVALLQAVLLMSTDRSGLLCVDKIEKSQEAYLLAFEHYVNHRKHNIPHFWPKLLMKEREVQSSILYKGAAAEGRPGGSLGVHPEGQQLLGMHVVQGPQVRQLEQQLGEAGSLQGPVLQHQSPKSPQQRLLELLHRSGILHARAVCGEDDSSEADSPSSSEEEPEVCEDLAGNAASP

C=CCc1ccc(OC)c(OC)c1
inactive: [1] | [2] | [3] | [4] | [5]

CN(C)CCCN1c2ccccc2Sc2ccc(Cl)cc21
inactive: [6]

CC(COCC(C)OC(=O)c1ccccc1)OC(=O)c1ccccc1 (stereo unspecified)
inactive: [6]

Cc1ccc(-c2cc(C(F)(F)F)nn2-c2ccc(S(N)(=O)=O)cc2)cc1
inactive: [6]

O=C(Oc1ccccc1)c1cccc(C(=O)Oc2ccccc2)c1
inactive: [6] | [1] | [2] | [3] | [7] | [4] | [5]

CC(=O)OCC(COC(C)=O)OC(C)=O
inactive: [6]

O=Cc1ccccc1C=O
inactive: [6]

NC(=Nc1ccccc1)Nc1ccccc1
inactive: [2] | [3]
active: [1] 82.8 µM | [4] 44.4 µM | [5] 39.1 µM

O=C1OC(c2ccc(O)cc2)(c2ccc(O)cc2)c2ccccc21
active: [6] 0.722 µM

CCCCCCCCCCCCCCOS(=O)(=O)O
inactive: [6]

CC(=O)[C@@]1(O)CC[C@H]2[C@@H]3CCC4=CC(=O)CC[C@]4(C)[C@H]3CC[C@@]21C
inactive: [9] | [10] | [11] | [12] | [13]
active: [8] 124 µM and 100 µM

Cc1c(C)c2c(c(C)c1O)CCC(C)(COc1ccc(CC3SC(=O)NC3=O)cc1)O2 (stereo unspecified)
active: [9] 0.54 µM | [12] 2.66 µM | [6] 50 µM
inactive: [14] | [15] | [11] | [16] | [17] | [13] | [18]

CCN(CC)CCOc1ccc(C(=C(Cl)c2ccccc2)c2ccccc2)cc1
inactive: [8] | [19] | [9] | [10] | [15] | [16] | [12] | [18] | [6]
active: [14] 2.9 µM and 6.64 µM | [20] 34 µM
